The results in this text go back to the supplement of paper PMC6555819.

This experiment concerns PPARg homodimer (NR concentration 180 nM). In words: PBM binding z-score (relative to random genomic background probes); higher = stronger binding; sequences stand for … in GC…GCGATTGACAGCGTAGAATGAAGG
An outline of the steps:
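Probes were double-stranded and carried 34-nt variable regions with direct-repeat seeds, single-nucleotide variants, half-site ablations and random human genomic background sequences, printed on custom Agilent 4×180K protein-binding microarrays. Arrays were incubated 1 h with ligand-free nuclear receptor dimers in PBS pH 7.4, 2% milk, 0.02% Triton X-100, 1 mM DTT, 0.2 mg/mL BSA and 0.4 mg/ml salmon testes DNA. Antibodies against each partner (one per run) detected binding, and scanned fluorescence was regression-normalized. Binding z-scores use the random background probes as reference.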
TCTCGTTGGTCAAAGGTCACACACTCGAAATGCG came in with a PBM binding z-score of 5.26.

The sequence TAGCCTAGGTCATTGGGCCACTATAGTACGCATC returned a PBM binding z-score of 0.995.

Sequence TAGCCTAGGTCATTCAGTGGCCAGTATAGAAAGC returned a PBM binding z-score of 1.28.

TGAATGAGGTTATAAGATGAGGGAACGTTGCAAA gave a PBM binding z-score of 0.684.

Regarding CAAACTAGGCCAAAGGTCAAAGTCGAGCCAACCA, the PBM binding z-score was found to be 2.88.

Take GCAGGCAGGTGAAACGCAGGTAACTCAGGGTGGC: the PBM binding z-score is -0.662.

With CTCGAAAGGTCGGTTGAGGTTAGTATACGGATAA, the PBM binding z-score is 1.47.

CCAACTAGGTCAAGGACAGTGAATCTCCGCACGC registered a PBM binding z-score of 2.38.

CCGACTGGGGCATAAAGGTTACCATACCATCCGG: the PBM binding z-score was 1.42.

With ACTAGTTGGTCAGCTGAGGTCAGACACAATTCGG, the PBM binding z-score worked out at 1.04.

AGTCAAAGTTCATCTAGGTACCGTAAGATATGCT returned a PBM binding z-score of 3.06.

Regarding CCGACAGGGGCAAAGGTTACCATACTCAGTACGA, the PBM binding z-score was 1.78.

For CCTATTGGGCCATTCAGAGGTCATTGATCATATG, the PBM binding z-score stood at 1.37.

Sequence CCTATTAGTTGACCCTAAGGGCAACCGAAGCTCG registered a PBM binding z-score of 3.19.

As to AGTCAAAGTTCCCTAGGTAACGTAAGATTCAGCT, the PBM binding z-score is -0.325.

As for TGTAGCAGGCCAGAGGGTCACTCAAGAGGTACGG, the PBM binding z-score came out at 0.876.

As for TAGCCTTGGTCAGATCGGGCCAGTATACGCTATA, the PBM binding z-score is -1.31.

As to ATCCCTAGGTAAAGTTCAGTGAAAGATCGATAGA, the PBM binding z-score is 1.6.
